Potency and affinity values are given separately. Calls of active or inactive are those of the source. The rule behind the calls is not given here.
These compounds were tested against Beta-2 adrenergic receptor (Homo sapiens) (UniProt P07550) (assay: beta2AR agonists driving receptor internalization, dose response, cell-based, FAP fluorogen, flow cytometry, cherry pick 1 (AID 588763)). Details: AM2.2-beta2AR cells, 90 min; series mostly up to 33 µM; activation (receptor internalization): at the top concentration.
Beta-2 adrenergic receptor (Homo sapiens), sequence (P07550 whole entry, looked up): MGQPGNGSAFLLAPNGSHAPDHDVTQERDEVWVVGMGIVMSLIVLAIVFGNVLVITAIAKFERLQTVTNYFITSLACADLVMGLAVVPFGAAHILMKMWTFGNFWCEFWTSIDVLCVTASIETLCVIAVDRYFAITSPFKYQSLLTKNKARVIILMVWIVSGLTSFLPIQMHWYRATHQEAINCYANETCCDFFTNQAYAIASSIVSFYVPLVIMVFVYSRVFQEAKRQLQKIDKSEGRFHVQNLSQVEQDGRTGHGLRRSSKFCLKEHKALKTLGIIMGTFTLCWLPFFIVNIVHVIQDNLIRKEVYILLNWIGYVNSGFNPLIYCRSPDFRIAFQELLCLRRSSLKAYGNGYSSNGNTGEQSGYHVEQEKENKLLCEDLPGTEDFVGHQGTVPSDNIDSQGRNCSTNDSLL

Activation (receptor internalization), inactive:
Cc1cccc(C)c1NC(=O)Cn1nnc(-c2ccc(N3CCOCC3)cc2)n1 -4.76%
COc1cc(NC(=O)c2ccc3c(c2)OCO3)ccc1NC(=O)c1ccco1 -12.7%
COCc1ccc(CN2CCCC(C(=O)Nc3ccc(-c4cccc(OC)c4)cc3)C2)o1 (configuration not stated) 24.9%
CCCOc1ccc(-c2nnn(CC(=O)Nc3cccc(C(=O)OC)c3)n2)cc1 -10.7%
O=C(CCn1c(=O)[nH]c2ccsc2c1=O)NCc1ccc(F)cc1 -7.29%
CSc1ccc(CCNC(=O)C2CCN(c3nnc(-n4cccc4)s3)CC2)cc1 88.6%
O=C(Nc1ccc(NC(=O)c2ccccc2F)cc1)c1cccs1 -0.287%
CC(C)c1nc2sc3c(NCc4ccccc4)ncnc3c2c2c1COC(C)(C)C2 13%
CCOc1ccc(CNC(=O)C2CCN(c3nnc(C)c4c(C)n(-c5ccc(C)cc5)nc34)CC2)cc1 65.3%
CCC(NC(=O)c1cc(COc2cncc(Cl)c2)on1)c1ccc(C)cc1 (configuration not stated) -14.4%
O=C(Cn1nnc(-c2ccccc2)n1)Nc1ccccc1N1CCOCC1 -11.5%
Cc1ccc(NC(=O)c2cc(N3C(=O)C=CC3=O)ccc2N2CCOCC2)cc1 110%
O=C(NC1CCc2ccccc21)c1cc(COc2cncc(Cl)c2)on1 (configuration not stated) 3.55%
O=C(COc1ccc(S(=O)(=O)N2CCOCC2)cc1)Nc1ccccc1F -2.76%
CCOc1ccccc1CNC(=O)C1CCN(c2nnc(C)c3c(C)n(-c4ccc(C)cc4)nc23)CC1 76.3%
CC1CCN(C(C(=O)Nc2ccc3c(c2)OCO3)c2ccccc2)CC1 (configuration not stated) 6.59%
COc1ccccc1C(=O)Nc1ccc2oc(-c3ccc(F)cc3)nc2c1 -9.56%

From PubChem BioAssay AID588763 (NMMLSC, 2011)
